GIRK2 activator: activators of NPY4-receptor-primed GIRK2 channels, summary, cell-based, HEK293, thallium flux | G protein-activated inward rectifier potassium channel 2 (Homo sapiens), P48051 | HEK293 GIRK2/NPY4 cells, thallium flux fluorescence | activation (% efficacy), % for hits at 37.5 µM | 34,000 tested, under 10 active;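 active means primary screen hit, no activity in plain HEK293 cells, and in GIRK2-only cells above 5% efficacy rising with concentration; inactive means the rest, including fluorescent compounds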;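 further: efficacy is normalized control-subtracted fluorescence 15 s after thallium addition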
Target sequence (P48051 whole entry, looked up): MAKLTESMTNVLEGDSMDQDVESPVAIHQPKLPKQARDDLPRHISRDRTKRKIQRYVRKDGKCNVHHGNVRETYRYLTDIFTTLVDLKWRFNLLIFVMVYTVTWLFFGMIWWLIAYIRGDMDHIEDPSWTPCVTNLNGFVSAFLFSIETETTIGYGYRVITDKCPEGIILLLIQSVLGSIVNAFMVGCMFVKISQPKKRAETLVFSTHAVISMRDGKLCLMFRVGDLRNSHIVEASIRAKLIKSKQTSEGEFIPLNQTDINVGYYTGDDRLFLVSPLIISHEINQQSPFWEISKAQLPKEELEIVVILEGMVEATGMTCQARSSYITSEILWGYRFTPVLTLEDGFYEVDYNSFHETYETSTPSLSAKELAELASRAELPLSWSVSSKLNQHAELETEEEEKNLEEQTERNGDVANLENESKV
AMPAR-TARP mod: modulators of GluA2-stargazin AMPA receptor complexes, primary screen, cell-based, membrane potential dye | AID 1259245, 2017 | 40,000 tested, 3.5% active | Voltage-dependent calcium channel gamma-2 subunit (Mus musculus) + Glutamate receptor 2 … | calls only at 30 µM | HEK293 GluA2+stargazin, membrane potential dye (FDSS), glutamate EC50; hits were called plate by plate, in both directions;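 active means any of four per-well response measures lying three or more SD from its plate-wide compound average, in either direction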
* marks the source's active call; other numbers are inactive results; i = inactive; . = not tested or not shown; + = active, no number; ! = a repeat was not active. This is one part of a sample in which hits are shown more often than they occur.

SMILES | GIRK2 activator | AMPAR-TARP mod
Cn1c(=O)c2c(SCC(=O)NCCc3ccccc3)ccnc2n(C)c1=O | i | i
Cc1cccc(OCC(=O)Nc2ccc3c(c2)N(CCC(C)C)C(=O)C(C)(C)CO3)c1 | . | i
O=S(=O)(c1cccs1)N1CCN(c2ccc(N3CCCC3)nn2)CC1 | i | +
COc1ccc(-c2nnc(SCC(=O)Nc3cccc(C(C)=O)c3)n2N)cc1OC | i | i
COCCNC(=O)Cn1c(=O)c2c(N3CCN(C(C)=O)CC3)ccnc2n(C)c1=O | . | i
Fc1cccc(Nc2nc(N3CCCCC3)c3[nH]cnc3n2)c1 | i | i
CCOc1ccc(OCC)c(S(=O)(=O)NCCn2nc(-c3ccc(OC)cc3)ccc2=O)c1 | . | +
Cn1c(=O)c2cc(C(=O)NCC(O)CO)sc2n(C)c1=O (stereo not given) | i | i
O=C(Cc1ccc(NC(=O)C2CC(=O)N(c3ccc(F)cc3)C2)cc1)NCC(F)(F)F (stereo not given) | i | .
O=C(Nc1nc2ccccc2s1)c1ccc(=O)n(Cc2cccc([N+](=O)[O-])c2)c1 | i | i
COc1ccc(/C=C2\Oc3c4c(cc(C)c3C2=O)OCN(C2CC2)C4)cc1OC | i | i
COC(=O)c1cccc(NC(=O)c2nnn(-c3ccccc3F)c2C)c1 | i | +
Cc1cc(C)c2sc(N(CCCN(C)C)C(=O)c3ccn(C)n3)nc2c1 | i | +
COc1ccc(C(CNC(=O)c2ccccc2Br)N2CCOCC2)cc1 (stereo not given) | i | +
COCCn1c(=O)c2c(nc3n2CC(C)CN3c2ccc(OC)cc2OC)n(C)c1=O (stereo not given) | . | i
NC(=O)c1ccc(NC(=O)CCc2csc(NS(=O)(=O)c3ccccc3)n2)cc1 | i | +
O=C(Nc1ccc2cn[nH]c2c1)c1ccc(=O)[nH]n1 | i | +
COc1ccc(OC)c(COCC(O)CN2CCCCC2)c1 (stereo not given) | i | i
CC1=NN(c2ccccc2)C(=O)C1C(=O)c1sc(-c2ccccc2)nc1C (stereo not given) | i | i
C=CCN1C(=O)SC(CC(=O)Nc2ccc(C(=O)OC)cc2)C1=O (stereo not given) | i | i
Cc1nnsc1C(=O)N1CCC(CNC(=O)Cn2c(=O)oc3ccccc32)CC1 | i | i
CC(C)c1ccc(CC(=O)Nc2ccc(S(N)(=O)=O)cc2)cc1 | i | i
O=C(Nc1ccc2c(c1)N(C(=O)c1cccs1)CC2)c1ccco1 | i | .
CCN(CC)c1ccc(C2C(C(=O)Nc3cccc(C(F)(F)F)c3)=C(C)NC3=C2C(=O)CCC3)cc1 (stereo not given) | . | i
CCN(c1ccccc1)S(=O)(=O)c1ccc(C(=O)Nc2cccc3c2C(=O)NC3=O)cc1 | . | i
SMILES | GIRK2 activator | AMPAR-TARP mod
Cc1ccc(Nc2ccc(NC(=O)c3ccco3)cc2)nn1 | i | i
O=C(NCC(O)c1ccc(C(F)(F)F)cc1)C(=O)Nc1ccon1 (stereo not given) | . | i
CCCNC(=O)CCCCn1c(=O)c2ccccc2n(CC(=O)Nc2ccc(OC)c(OC)c2)c1=O | . | i
CCCc1ccc(S(=O)(=O)NCC2CCN(Cc3ccco3)CC2)cc1 | i | +
CCCCNC(=O)/C(C#N)=C/N1CCN(Cc2ccc3c(c2)OCO3)CC1 | i | i
CCN1CCc2nc(N)sc2C1 | i | +
Cc1cccnc1NC(=O)c1ccc(=O)n(Cc2cccc([N+](=O)[O-])c2)c1 | i | +
CCC(=O)OCCN1C(=O)c2cccc3c(N4CCCCC4)ccc(c23)C1=O | . | +
COc1ccc(CNC(=O)c2ccc(NC(=O)Cn3c(C)cc(C)c(C#N)c3=O)cc2)c(OC)c1 | i | +!
O=C(c1ccccc1)c1ccc(OCC(O)CNc2ccc(F)cc2)cc1 (stereo not given) | i | +
Cc1ccc(S(=O)(=O)c2cnc(SCC(=O)Nc3ccc(Br)cc3)[nH]c2=O)cc1 | i | i
O=S(=O)(NCC(O)(c1ccco1)C1CC1)c1cc(F)ccc1F (stereo not given) | i | i
CCc1ccc(Oc2cc(N3CCC(C(=O)NCc4ccc(SC)cc4)CC3)ncn2)cc1 | i | i
COc1ccc(NC(=O)Cn2cc(-c3ccccc3)c(N3CCOCC3)n2)c(OC)c1 | i | i
Cc1cc(C)c2c(n1)nn1c(NC(C)c3ccccc3)cc(C)nc21 (stereo not given) | i | i
COc1ccc(S(=O)(=O)CCCC(=O)Nc2nc(-c3cc([N+](=O)[O-])cs3)cs2)cc1 | i | +
COc1ccc(-c2nc(S(=O)(=O)c3ccc(F)cc3)c(N3CCOCC3)o2)cc1 | i | i
COc1cccc(-c2cc(CC(=O)NCCCN3CCOCC3)no2)c1 | i | +
COc1ccc(-c2ccc(=O)n(CCNS(=O)(=O)c3cc(C)c(C)cc3C)n2)cc1 | . | +
O=S(=O)(NCC(O)c1ccc(C(F)(F)F)cc1)c1ccc(F)c(Cl)c1 (stereo not given) | i | +
COc1ccc(S(=O)(=O)CCC(=O)N2CCN(c3nc4c(OC)cccc4s3)CC2)cc1 | i | i
O=C(NCc1cccs1)NCC(O)c1ccc(C(F)(F)F)cc1 (stereo not given) | . | i
O=C(Nc1cccc([N+](=O)[O-])c1)c1ccc(=O)n(Cc2cccc([N+](=O)[O-])c2)c1 | i | i
CC(=O)c1cccc(NC(=O)CCc2csc(NS(=O)(=O)c3ccccc3)n2)c1 | i | +
Cc1ccc(N2CCN(S(=O)(=O)c3ccc(C4CCCCC4)cc3)CC2)c(C)c1 | . | i
CCOc1ccc(-n2nnc(C(=O)Nc3ccccc3C(F)(F)F)c2N)cc1 | i | i
Cc1cc(-c2nnc(NC(=O)c3cccc(C(F)(F)F)c3)o2)nn1C | i | i
Cc1cc(C)c2c(n1)nn1c(N3CCCCC3)cc(C)nc21 | i | +
